Screening results from PubChem.
BL2 CD40 inh: CD40 pathway inhibition in BL2 cells | BL2 NF-kB luciferase reporter, CD40L-induced, 4 h | inhibition, % at 10 µM | 0.94% of 83,000 active | AID 1053188;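 active means mean inhibition of at least 50% with a set share of replicates also reaching that level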
Of the large screens only hits and unclear results are named; the others gave an inactive call; [ ] = remark or other dose. The sample as a whole holds a higher share of hits than the screen did.

N#C[C@@H]1[C@@H](c2ccc(C#Cc3ccccc3F)cc2)[C@H](CO)N1C(=O)C1CC1	none
O=C(COc1cccnc1[N+](=O)[O-])Nc1ncc(Cl)cc1Cl	none
C[C@@H]1CN([C@H](C)CO)C(=O)Cc2cc(NS(C)(=O)=O)ccc2O[C@@H]1CN(C)Cc1ccc(C(=O)O)cc1	none
O=C(O)CCC(=O)c1ccc2c(c1)OCCO2	none
C[C@H]1CN([C@@H](C)CO)C(=O)c2c(c3ccccc3n2C)-c2ccccc2CO[C@@H]1CN(C)S(=O)(=O)c1ccc([N+](=O)[O-])cc1	BL2 CD40 inh 50[25 µM]
C[C@@H]1CN([C@@H](C)CO)C(=O)c2cc(-c3cccnc3)cnc2O[C@H]1CN(C)C(=O)Nc1ccccc1	none
CCCNC(=O)Nc1ccc2c(c1)OC[C@@H](C)N(C(=O)C1CCCC1)C[C@@H](C)[C@H](OC)CN(C)C2=O	none
CCC(=O)N1[C@H](CO)[C@H](c2ccc(-c3ccccc3)cc2)[C@@H]1CNC(=O)COC	none
N#C[C@H]1N[C@@H](CO)[C@@H]1c1ccc(C#CC2CCCC2)cc1	none
C[C@H]1CN([C@@H](C)CO)C(=O)c2c(c3ccccc3n2C)-c2ccccc2CO[C@H]1CN(C)Cc1cccc(C(F)(F)F)c1	none
C[C@H](NC(=O)N(C)C[C@H]1OCc2ccccc2-c2ccccc2C(=O)N([C@H](C)CO)C[C@H]1C)c1ccccc1	none
COc1ccc(C(=O)C=Cc2ccc(OCc3ccccc3)c(OC)c2)cc1OC	none
O=C(C1CC1)N1CC[C@@H]2[C@H]1c1cc(-c3cccc(F)c3)ccc1N[C@@H]2CO	none
CCN1[C@@H]2c3ccc(-c4ccncc4)c(=O)n3C[C@@H]2[C@@H](CO)[C@@H]1C(=O)NCc1ccccc1	none
N#Cc1cccc(-c2ccc(C3[C@@H]4CN(C(=O)C5CCOCC5)C[C@H]3N4)cc2)c1 (stereo partly specified)	none
O=C(Nc1ccc2c(c1)[C@H]1C[C@@H](CC(=O)N3CCc4ccccc4C3)O[C@H](CO)[C@H]1O2)C1CCOCC1	none
C=C1C(=O)C23C(O)C1CCC2C12CCCC(C)(COC(C)=O)C1C(O)C3(O)OC2 (stereo unspecified)	BL2 CD40 inh 104
CC(C)(C)[S@](=O)N1Cc2cc(C(=O)NC3CCCCC3)nc(-c3cccc(Br)c3)c2[C@@H]1CCO	none
Clc1ccc(-c2cnc3n2CCCCC3)cc1	none
C[C@@H](NC(=O)[C@H]1[C@H](CO)[C@H]2Cn3c(cccc3=O)[C@@H]1N2C(=O)C1CCCC1)c1ccccc1	none
CC1CCN(S(=O)(=O)c2ccc3c(c2)C(Cl)(Cl)C(=O)N3)CC1	BL2 CD40 inh 52.8
O=C(Nc1ccccc1)N1C[C@H]2[C@@H](c3ccccc31)[C@@H](CO)N2C(=O)c1ccccc1F	none
CN1[C@@H]2c3ccc(/C=C/c4ccccc4)c(=O)n3C[C@H]1[C@H](CO)[C@H]2C(=O)NC1CCCC1	none
Cn1cnnc1SCc1ccc(C(=O)NN)cc1	none
C[C@@H]1CN([C@H](C)CO)C(=O)c2cccc(NS(=O)(=O)c3ccc(Cl)cc3)c2O[C@@H]1CN(C)Cc1ccc(C(=O)Nc2ccccc2N)cc1	BL2 CD40 inh active[25 µM]
N#C[C@H]1[C@H](c2ccc(C#Cc3ccccc3F)cc2)[C@@H](CO)N1C(=O)C1CCCC1	BL2 CD40 inh 56.1
CCC(=O)N[C@@H]1C=C[C@@H](CC(=O)NCC2CC2)O[C@H]1CO	none
CO[C@@H]1CN(C)C(=O)c2ccc(NC(=O)C3CCOCC3)cc2OC[C@@H](C)N(C)C[C@H]1C	none
C=C1C(=O)OC2C=C(CO)C3OC3C3OC3(C)CC(OC(=O)/C(=C/C)COC(C)=O)C12 (stereo unspecified)	BL2 CD40 inh 101
O=C(C1CCCC1)N1[C@@H](CO)[C@@H]2c3ccccc3N(S(=O)(=O)c3ccc(F)cc3)C[C@@H]21	none
C[C@H]1CN([C@@H](C)CO)C(=O)c2cccc(NS(=O)(=O)c3ccc(Cl)cc3)c2O[C@H]1CN(C)Cc1ccc(C(=O)Nc2ccccc2N)cc1	none
COc1cccc(-c2ccc3c(c2)[C@H]2[C@H](CCN2C(=O)C2CC2)[C@@H](CO)N3)c1	none
COc1ccc(NC(=O)Nc2ccc3c(c2)C(=O)N([C@@H](C)CO)C[C@@H](C)[C@@H](CN(C)Cc2ccc(C(F)(F)F)cc2)OCCCC[C@H](C)O3)cc1	none
COc1ccc(CN(C)C[C@H]2OCCCC[C@@H](C)Oc3ccc(NC(=O)C4CCCCC4)cc3C(=O)N([C@@H](C)CO)C[C@@H]2C)cc1	none
Cn1nc(-c2ccc(Cl)cc2)nc2c(=O)n(C)c(=O)nc1-2	BL2 CD40 inh 84
OCCNCCCCOc1ccc(F)cc1	none
CC(C)[C@H](N)C(=O)N[C@H]1CCC2C3CC=C4C[C@@H](O)CC[C@]4(C)C3CC[C@@]21C (stereo partly specified)	BL2 CD40 inh 71
O=C(C1CCOCC1)N1CC(=O)N2[C@@H](CO)[C@H](c3ccc(/C=C/c4ccccc4)cc3)[C@@H]2C1	none
C[C@@H]1CN([C@H](C)CO)C(=O)Cc2cc(NS(=O)(=O)c3ccc(F)cc3)ccc2O[C@H]1CN(C)CC1CCCCC1	BL2 CD40 inh 59
Cc1cc(Nc2nc3c(c(=O)n(C)c(=O)n3C)n2C)n(-c2ccc(Cl)cc2)n1	none
CCN(CC)c1ccc(C(=O)O)cc1	none
COc1ccccc1NC(=O)N(C)C[C@@H]1OCc2ccccc2-c2c(n(C)c3ccccc23)C(=O)N([C@@H](C)CO)C[C@@H]1C	none
CCN(C[C@H]1[C@H](c2ccc(C3=CCCC3)cc2)[C@H](CO)N1C(C)=O)C(C)=O	none
C[C@H](CO)N1C[C@H](C)[C@@H](CN(C)Cc2ccc3c(c2)OCO3)Oc2ccc(NC(=O)Cc3cn(C)c4ccccc34)cc2C1=O	none
O=C1N[C@@H](c2ccccc2)COCc2cnnn2CC[C@H]1Cc1ccc(C(F)(F)F)cc1	none
Cn1nc(C(=O)NNC(=O)c2ccc(Cl)cc2)ccc1=O	none
CO[C@@H]1CN(C)C(=O)c2cc(NC(=O)C3CC3)ccc2OC[C@H](C)N(CC2CCCC2)C[C@H]1C	none
COc1ccc(S(=O)(=O)Nc2ccc3c(c2)C(=O)N([C@@H](C)CO)C[C@H](C)[C@H](CN(C)Cc2ccc(C(F)(F)F)cc2)OCCCC[C@H](C)O3)cc1	BL2 CD40 inh 59[25 µM]
O=C(/C=C/c1cccs1)c1ccc(N2CCOCC2)cc1	BL2 CD40 inh 54
COc1cc2c(cc1OC)C1Cc3ccc(OC)c(OC)c3CN1CC2 (stereo unspecified)	none
